AMA1 RON2 block = inhibitors of Plasmodium falciparum AMA1-RON2 interaction. AlphaScreen AMA1-biotinylated RON2 peptide binding. Potency, µM (doses to about 58.2 µM), usual class: inhibitors. 360,000 tested, 0.2% active. AID 720542; also: nearly all actives have a fitted effect of over 45% in size
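AMA1 (3D7) with his tag at 25 nM final met compounds first, then biotinylated RON2 peptide at 25 nM; detection used donor plus acceptor beads, 10 µg/mL apiece, read by AlphaScreen after 30 min at room temperature.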
RE007 growth inh = less growth of the S. pombe RE007 Vpr strain; S. pombe RE007 Vpr strain, BacTiter-Glo ATP luminescence, 24 h; Potency, µM (titrated, usually from 92.2 µM), actives largely listed as inhibitors; 360,000 tested, 0.21% active; AID 651644; active = well fitted falling curve with a large enough effect; inconclusive = small, poorly fitted or top-dose-only effect; inactive = no such curve, though single readings can be large or run the other way; also: nearly all actives have a fitted effect of over 50% in size
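Fission yeast RE007 carrying one integrated HIV-1 vpr copy, seeded at OD 0.01 in PMG+AL medium with 23 nL pinned compound. Grown 24 h at 30 degrees; viability read by BacTiter-Glo luminescence after 5 min.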
Tb PYK inh = blocks Trypanosoma brucei pyruvate kinase | Q57TT1 | TbPYK enzyme, Kinase-Glo Plus ATP luminescence, 45 min | Potency, µM (highest dose often 76.8 µM), hits mostly inhibitors | 410,000 tested, 0.12% active | AID 624173; also: nearly all actives have a fitted effect of over 50% in size
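In this concentration-response screen, enzyme-free wells defined baseline while DMSO plates tracked drift. Each reaction combined TbPYK, substrate, compound and 130 uM ADP for 45 min at room temperature. Kinase-Glo Plus luminescence gave the signal.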
Sm TGR inh = inhibitors of Schistosoma mansoni thioredoxin glutathione reductase. purified TGR, DTNB reduction, TNB absorbance 405 nm. AID 485364. Q962Y6. 360,000 tested, 3% active. Potency, µM (series often up to 114 µM), actives largely listed as inhibitors; also: nearly all actives have a fitted effect of over 60% in size
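First, TGR (20 nM dispensed) and NADPH were mixed with compound. Second, a 15 min room-temperature incubation followed. Third, further NADPH and then DTNB were added to start the reaction. Finally, TNB absorbance was monitored kinetically.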
LmPK inhibitor = inhibitors of Leishmania mexicana pyruvate kinase; Potency, µM (titrated, usually from 57.5 µM), most hits filed as inhibitors; 290,000 tested, 0.37% active; Q27686; purified LmPK, Kinase-Glo ATP luminescence, 1 h
Target sequence (Q27686 whole entry, looked up): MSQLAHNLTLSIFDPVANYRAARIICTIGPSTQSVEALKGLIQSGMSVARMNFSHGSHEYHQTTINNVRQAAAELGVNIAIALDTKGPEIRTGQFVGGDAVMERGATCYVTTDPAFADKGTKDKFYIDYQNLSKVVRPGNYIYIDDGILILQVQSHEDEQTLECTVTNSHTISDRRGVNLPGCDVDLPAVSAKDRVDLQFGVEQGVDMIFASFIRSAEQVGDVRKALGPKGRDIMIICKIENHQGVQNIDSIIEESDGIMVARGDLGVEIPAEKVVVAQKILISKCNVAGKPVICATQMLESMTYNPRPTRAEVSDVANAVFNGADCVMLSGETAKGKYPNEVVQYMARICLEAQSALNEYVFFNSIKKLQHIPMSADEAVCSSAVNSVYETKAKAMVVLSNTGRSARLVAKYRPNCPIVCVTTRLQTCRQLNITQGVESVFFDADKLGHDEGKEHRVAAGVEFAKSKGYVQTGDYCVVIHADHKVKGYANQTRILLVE
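Kinase-Glo luminescence read after 1 h RT reaction of 0.1 nM LmPK with 0.5 mM PEP and 0.1 mM ADP. Activity scaled between uninhibited and enzyme-free controls.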
Numbers stand for hits; . = inactive; ? = inconclusive; / = no result given; [ ] = remark or other dose. Rows were chosen to be rich in hits. Some 3.2% of all compounds tested hit in one or more screens of this group. Unless noted, calls follow the shape of the dose curve; as a rule, active = well fitted curve in the direction sought with a large enough effect; inconclusive = small, poorly fitted or top-dose-only effect, or another doubt; inactive = no such curve, though single readings can be large; an effect the other way counts as inactive or inconclusive.

SMILES	AMA1 RON2 block	RE007 growth inh	Tb PYK inh	Sm TGR inh	LmPK inhibitor
CCn1cc(C(=O)O)c(=O)c2cnc(N3CCN(C(=S)NC(=O)c4ccc(Br)cc4)CC3)nc21	.	.	.	.	?
CCOC(=O)C1=C(C)NC(=O)NC1c1ccc(-c2ccc(F)cc2)o1 (stereo not drawn)	.	.	.	25µM	.
CC(=O)SC1CC(=O)N(c2c(C)cccc2C)C1=O (stereo not drawn)	.	.	.	14µM	.
CCCCn1c(SCC(=O)NCc2ccco2)nnc1-c1ccco1	.	.	.	45µM	.
COc1ccc2ccc3c(c2c1)N=CC1(O3)N(C)c2ccccc2C1(C)C (stereo not drawn)	.	.	.	22µM	.
Cc1cc(Cl)cc(Cl)c1OCC(=O)NCc1ccco1	.	.	.	39.8µM	.
O=C(c1cc2ccccc2oc1=O)N(Cc1ccco1)C1CCS(=O)(=O)C1 (stereo not drawn)	.	.	.	16µM	.
Cc1nn(CC(=O)NCc2ccc(N(C)C)cc2)c(=O)c2nn(-c3ccccc3)c(C)c12	/	/	.	.	/
COC/C=C/C1=CC2=CC(=O)C(C)(OC(=O)c3cnc4ccccc4n3)C(=O)C2=CN1c1ccccc1 (stereo not drawn)	?	.	.	22µM	.[11.5 µM]
O=C(CN1CCN(C2CCCCC2)CC1)c1ccc2cc[nH]c2c1	.	.	.	32µM	.
COCCn1c(-c2ccc(SC)cc2)nc2c1c(=O)[nH]c(=O)n2CC(C)C	.	.	.	.	.
CCOCCSc1c(C)cnc2c1c(=O)n(C)c(=O)n2C	/	/	.	.	/
O=[N+]([O-])c1cc(-c2ncccn2)c([N+](=O)[O-])s1	.	?	.	0.32µM	.
Cc1ccc(Cc2nc3ccccc3nc2SCC(=O)N2CCCc3ccccc32)cc1	/	/	.	.	/
O=C(c1ccco1)N1CCN(C(=O)c2cc(-c3ccccc3)nc3ccccc23)CC1	.	.	.	.	.
COc1ccc(Cn2ccnc2SCC(=O)Nc2ccc(C)cc2C)cc1	/	/	.	.	/
C#C[C@@]1(O)CC[C@@H]2[C@H]3CCC4=C/C(=N\O)CC[C@H]4[C@@H]3CC[C@]21CC	/	/	.	/	/
CCOC(=O)c1ccc(-n2c(CN3CCC(C(N)=O)CC3)nc3ccc([N+](=O)[O-])cc3c2=O)cc1	.	.	.	11µM	.
CN(C)CCNC(=O)c1ccc2c(=O)n(Cc3ccc(Cl)cc3)c(=S)[nH]c2c1	.	.	.	45µM	.
COc1cc2c(C#CCO)c(-c3ccc(C#N)cc3)oc(=O)c2cc1OC	.	.	.	/	/
Cc1ccc(Cl)cc1-c1ccc(C=Nc2ccc(N3CCOCC3)cc2)o1	11µM	.	.	?	.
Cc1c(CNCCc2ccc(Cl)cc2)c(C(=O)O)c(C)n1-c1ccccc1	.	.	.	11µM	.
Cc1cc(Br)c(NC(=O)CN(C)CCOc2ccccc2)c(Br)c1	.	.	.	.	.
COc1cccc2cc(C(=O)NCCc3c(C)[nH]c4ccc(F)cc34)c(=O)oc12	/	/	.	.	/
Cc1oc2c(c(C)cc3oc(=O)c(CC(=O)NCc4ccc(F)cc4)c(C)c32)c1C	/	/	.	.	/
SMILES	AMA1 RON2 block	RE007 growth inh	Tb PYK inh	Sm TGR inh	LmPK inhibitor
COc1ccc(/C=C/C(=O)Nc2sc3c(c2C(N)=O)CCC(C)C3)cc1OC (stereo not drawn)	/	/	.	.	/
CN(C)c1ccc(CC2C(=O)Nc3ccccc32)cc1 (stereo not drawn)	?	.	.	14.1µM	.
COC(=O)c1c(N2C(=O)[C@H]3[C@@H](C2=O)[C@]2(C(=O)Nc4c(C)cccc42)N2CCC[C@@H]32)sc(C)c1C	.	.	.	.	.
O=C(NC1CCCCC1)c1ccc(Cn2cc(Br)cn2)o1	.	.	.	45µM	.
Cn1c(=O)c2c(ncn2CC(=O)N/N=C/C=C/c2ccco2)n(C)c1=O	.	.	.	11µM	.
CN(C)S(=O)(=O)c1cccc(NC(=O)C(c2ccccc2)c2ccccc2)c1	.	.	.	.	.
Cc1ccccc1CS(=O)(=O)c1nnc([C@H](CC(C)C)NC(=O)OC(C)(C)C)o1	.	.	.	2µM	.

Screens (PubChem BioAssay)
